Among the test systems are SK-MEL-2 melanoma; EKVX NSCLC; SN12C renal; UO-31 renal; TK-10 renal; ACHN renal; CAKI-1 renal; A498 renal; CCRF-CEM leukemia; MOLT-4 leukemia; RPMI-8226 leukemia; OVCAR-8 ovarian; OVCAR-5 ovarian; OVCAR-4 ovarian; SK-OV-3 ovarian; IGROV1 ovarian; OVCAR-3 ovarian; HS 578T breast; NCI/ADR-RES ovarian.
Test in all cases: NCI-60 one-dose screen, 48 h (100 = growth as untreated, 0 = no growth, -100 = all killed)
What all share (conditions): 10 µM unless noted

About 83,000 compounds went through this panel and 20% of them were active in at least one assay; those are over-represented in the sample as a whole.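 Single-concentration screen, 48 h exposure, 96-well plates. Endpoint: percent growth. Below 10 = active.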 A number with no mark means an inactive call. The source made the active and inactive calls.

Consider `Nc1n[nH]c2cc(F)c([C@@H]3Nc4c(F)cc5[nH]ncc5c4[C@H]4C5CCC(C5)[C@@H]34)cc12` (stereo partly drawn), for which the growth was 43.5% in the experiment with SK-MEL-2 melanoma; 63.2% in the experiment with EKVX NSCLC; 17.3% with SN12C renal; 36.5% with UO-31 renal; 76.3% in the experiment with TK-10 renal; 24.4% in the experiment with ACHN renal. For the same compound, the growth was 6.94% (active) with CAKI-1 renal; -38.9% (active) in the experiment on A498 renal; 17.8% in the experiment on CCRF-CEM leukemia; 14.8% with MOLT-4 leukemia; 5.57% (active) in the experiment with RPMI-8226 leukemia; 29.2% in the experiment with OVCAR-8 ovarian. The growth in the experiment on OVCAR-5 ovarian was 35.1%; with OVCAR-4 ovarian, 44.2%; in the experiment with SK-OV-3 ovarian, 34%; in the experiment on IGROV1 ovarian it was 17.2%; with OVCAR-3 ovarian, 8.71% (active); in the experiment with HS 578T breast it was 26.8%. The growth in the experiment with NCI/ADR-RES ovarian was 11.8%.
Take `COc1ccc(-c2[nH]c(=S)n(C(CC3(C)NCC(=O)N3n3c(-c4ccccc4)cc(C)nc3=S)c3ccc(OC)cc3)c(=O)c2Br)cc1` (stereo not drawn): the growth with SK-MEL-2 melanoma was 73.5%; with EKVX NSCLC, 60.5%; with SN12C renal, 65.5%; in the experiment with UO-31 renal, 38.6%; in the experiment on TK-10 renal, 63.5%; in the experiment with ACHN renal it was 67.5%. Also, the growth with CAKI-1 renal is 31.4%; in the experiment with A498 renal it was -10.4% (active); in the experiment with CCRF-CEM leukemia, 57.5%; in the experiment with MOLT-4 leukemia, 54.6%; in the experiment on RPMI-8226 leukemia, -7.13% (active); in the experiment on OVCAR-8 ovarian, 71.2%. Besides, the growth with OVCAR-5 ovarian is 83.4%; in the experiment with OVCAR-4 ovarian, 54.9%; in the experiment with SK-OV-3 ovarian, 62.4%; in the experiment with IGROV1 ovarian, 50.6%; in the experiment on OVCAR-3 ovarian, 67.5%; with HS 578T breast, 40.7%. Besides, in the experiment with NCI/ADR-RES ovarian, the growth was 80.3%.
Turning to `COc1ccc(NC(=O)CSc2nnc(-c3cc(-c4ccc(S(N)(=O)=O)cc4)nc4ccccc34)n2-c2ccccc2)cc1`, the growth with SK-MEL-2 melanoma is 93%; in the experiment on EKVX NSCLC, 78.5%; in the experiment with SN12C renal it was 81.6%; in the experiment on UO-31 renal it was 74.5%; in the experiment on TK-10 renal, 103%; in the experiment on ACHN renal, 81.6%. Besides, the growth in the experiment with CAKI-1 renal was 61.2%; with A498 renal it was 54.3%; in the experiment on CCRF-CEM leukemia, 73.2%; in the experiment with MOLT-4 leukemia, 58%; with RPMI-8226 leukemia, 57.9%; in the experiment on OVCAR-8 ovarian, 75.4%. Besides, the growth with OVCAR-5 ovarian was 92.8%; in the experiment on OVCAR-4 ovarian, 88.6%; in the experiment with SK-OV-3 ovarian, 89.8%; with IGROV1 ovarian, 77.9%; in the experiment on OVCAR-3 ovarian, 95.1%; in the experiment with HS 578T breast, 75.6%. Moreover, the growth in the experiment on NCI/ADR-RES ovarian is 104%.
Turning to `CCc1ccccc1-n1c(N)c(C#N)c(-c2ccc(N(C)C)cc2)c(C#N)c1=O`, the growth is 112% in the experiment with SK-MEL-2 melanoma; 90.4% in the experiment on EKVX NSCLC; 96.8% with SN12C renal; 85.3% with UO-31 renal; 99.6% in the experiment on TK-10 renal; 94.8% in the experiment on ACHN renal. In addition, the growth in the experiment with CAKI-1 renal was 93.6%; in the experiment on A498 renal, 94.2%; in the experiment with CCRF-CEM leukemia, -30.8% (active); with MOLT-4 leukemia, 117%; in the experiment with RPMI-8226 leukemia, 74.7%; in the experiment with OVCAR-8 ovarian, 101%. Moreover, the growth in the experiment with OVCAR-5 ovarian was 97%; in the experiment with OVCAR-4 ovarian it was 99%; with SK-OV-3 ovarian, 107%; in the experiment with IGROV1 ovarian, 90.8%; in the experiment on OVCAR-3 ovarian, 97%; in the experiment with HS 578T breast it was 92.2%. The growth in the experiment on NCI/ADR-RES ovarian is 94.8%.
`O=C(Nc1ccc(Cl)cc1)Nc1ccc(Cl)c(C(F)(F)F)c1`: the growth in the experiment on SK-MEL-2 melanoma is 3.63% (active); in the experiment with EKVX NSCLC it was -3.9% (active); with SN12C renal it was 6.93% (active); in the experiment with UO-31 renal, 18.5%; with TK-10 renal, 18.1%; with ACHN renal, 0.165% (active). Besides, the growth is 8.5% (active) with CAKI-1 renal; -7.36% (active) in the experiment on A498 renal; -27.6% (active) with CCRF-CEM leukemia; -9.08% (active) in the experiment with MOLT-4 leukemia; -32.9% (active) in the experiment with RPMI-8226 leukemia; 19.9% with OVCAR-8 ovarian. Moreover, the growth with OVCAR-5 ovarian was 1.37% (active); in the experiment with OVCAR-4 ovarian, 30.6%; in the experiment on SK-OV-3 ovarian, -27.1% (active); in the experiment on IGROV1 ovarian, 29.8%; in the experiment on OVCAR-3 ovarian, 4.12% (active); in the experiment with HS 578T breast it was 19.7%. For the same compound, the growth with NCI/ADR-RES ovarian is -37.1% (active).
With `COc1ccc(/C=C/c2c(C(=O)/C=C/c3ccc(F)cc3)c(C)nc3ccccc23)cc1`, the growth with SK-MEL-2 melanoma is 81.3%; in the experiment on EKVX NSCLC it was 63.1%; with SN12C renal it was 45.2%; in the experiment on UO-31 renal, 45.6%; in the experiment on TK-10 renal, 110%; in the experiment with ACHN renal, 49.2%. Also, the growth in the experiment with CAKI-1 renal was 54.6%; in the experiment on A498 renal, 77.2%; in the experiment on CCRF-CEM leukemia it was 9.18% (active); in the experiment on MOLT-4 leukemia, 5.98% (active); in the experiment on RPMI-8226 leukemia, -8.58% (active); in the experiment on OVCAR-8 ovarian, 41.3%. Moreover, the growth in the experiment with OVCAR-5 ovarian is 50.9%; in the experiment with OVCAR-4 ovarian, 56%; in the experiment with SK-OV-3 ovarian it was 75.9%; in the experiment on IGROV1 ovarian it was 38.8%; with OVCAR-3 ovarian it was 37.5%; in the experiment with HS 578T breast, 70.5%. The growth in the experiment on NCI/ADR-RES ovarian was 33.1%.
For `Cc1ccccc1NC(=O)N/C(N)=N/c1nc(-c2cccc([N+](=O)[O-])c2)cs1`, the growth in the experiment on SK-MEL-2 melanoma was 37.3%; in the experiment on EKVX NSCLC, 49.3%; in the experiment with SN12C renal, 54.8%; with UO-31 renal, 58.1%; with TK-10 renal, 101%; in the experiment with ACHN renal it was 53.7%. Moreover, the growth with CAKI-1 renal is 26.4%; with A498 renal, -3.64% (active); in the experiment with CCRF-CEM leukemia, 35.9%; with MOLT-4 leukemia, 30.2%; with RPMI-8226 leukemia, 34.1%; with OVCAR-8 ovarian it was 67.3%. For the same compound, the growth with OVCAR-5 ovarian is 76.3%; with OVCAR-4 ovarian, 56.5%; in the experiment on SK-OV-3 ovarian, 57.2%; in the experiment with IGROV1 ovarian, 37.1%; in the experiment with OVCAR-3 ovarian it was 26.9%; in the experiment on HS 578T breast, 11.2%. In addition, the growth with NCI/ADR-RES ovarian is 2.74% (active).

(Values after PubChem BioAssay (NCI).)
